The structures appear in SMILES notation.

In one assay the target is MAP/microtubule affinity-regulating kinase 3 (Homo sapiens) (UniProt P27448). Particulars: at 1 µM.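 Also: reported values are averaged percent inhibition of MARK3.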
MAP/microtubule affinity-regulating kinase 3 (Homo sapiens), sequence (P27448 whole entry, looked up): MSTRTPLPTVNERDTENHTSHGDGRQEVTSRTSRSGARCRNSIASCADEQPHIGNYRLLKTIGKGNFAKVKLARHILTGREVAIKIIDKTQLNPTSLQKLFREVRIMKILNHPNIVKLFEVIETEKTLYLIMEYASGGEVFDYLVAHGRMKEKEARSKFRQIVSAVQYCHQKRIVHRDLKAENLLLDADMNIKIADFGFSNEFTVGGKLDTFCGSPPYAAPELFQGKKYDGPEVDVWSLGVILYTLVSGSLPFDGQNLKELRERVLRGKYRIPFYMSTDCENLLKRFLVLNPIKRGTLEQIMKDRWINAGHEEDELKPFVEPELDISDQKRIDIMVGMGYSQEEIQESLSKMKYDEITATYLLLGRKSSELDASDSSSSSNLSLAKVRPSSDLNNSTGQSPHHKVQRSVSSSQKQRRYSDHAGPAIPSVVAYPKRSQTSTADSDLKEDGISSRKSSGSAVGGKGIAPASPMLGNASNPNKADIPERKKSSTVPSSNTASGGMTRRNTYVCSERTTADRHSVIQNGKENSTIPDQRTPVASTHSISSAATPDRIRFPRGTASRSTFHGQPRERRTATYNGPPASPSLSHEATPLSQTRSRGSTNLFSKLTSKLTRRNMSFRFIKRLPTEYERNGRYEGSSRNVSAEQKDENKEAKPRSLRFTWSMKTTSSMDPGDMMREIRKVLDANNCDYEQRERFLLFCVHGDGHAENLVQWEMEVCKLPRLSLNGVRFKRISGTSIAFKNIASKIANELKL
Take `CCS(=O)(=O)c1ccc(OC)c(Nc2ncc(-c3cccc(-c4ccccc4F)c3)o2)c1`: the inhibition stood at 7.39%.

Take `C/C(Nc1ccc(S(N)(=O)=O)cc1)=C1/C(=O)Nc2ccccc21`: the inhibition is 19.8%.

For `CN(C)CCOc1ccc(-c2cc(-c3ccc4c(c3)CCC4=NO)c(-c3ccncc3)o2)cc1`, the inhibition is -0.6%.

Consider `CCc1cccc(CC)c1/C=C/c1cncc(C(=O)NC)c1`, for which the inhibition stood at 0.43%.

`COc1ccc2cc(-c3c(-c4ccncc4)nc(-c4ccc(S(C)(=O)=O)cc4C)n3C)ccc2c1`: the inhibition came to 2.48%.

For `CCS(=O)(=O)c1ccc(OC)c(Nc2ncc(-c3ccccc3Cl)o2)c1`, the inhibition is -1.14%.

In the case of `COc1cc2ncn(-c3cc(OCCc4ccccc4)c(C(N)=O)s3)c2cc1OC`, the inhibition came to 1.74%.

Consider `CN1CCN(CCCNc2nc3ccc(Oc4ccc(NC(=O)Nc5cc(C(F)(F)F)ccc5F)cc4)cc3[nH]2)CC1`, for which the inhibition came out at 0.11%.

Turning to `Cc1ccc(NC(=O)c2ccoc2)cc1-c1ccc(C(=O)NCC2CC2)cc1`, the inhibition was found to be 1.79%.

In the case of `COc1ccc2cc(-c3c(-c4ccncc4)nc(-c4ccc([S+](C)[O-])cc4C)n3C)ccc2c1` (stereo not drawn), the inhibition is -1.9%.

With `O=C(NCC1CC1)c1ccc(-c2cccc(C(=O)NC3CC3)c2)cc1`, the inhibition stood at 6.77%.

With `O=C(Nc1n[nH]c2cc(-c3cc(F)ccc3F)ccc12)C1CC1`, the inhibition is -0.14%.

For the compound `COc1cc(N2CCN(C(C)C)CC2)ccc1Nc1nc(Nc2ccc(F)cc2C(=O)NC[C@@H](O)CO)c2cc[nH]c2n1`, the inhibition came out at 19.6%.

On to `NC(=O)c1cc(-c2ccncc2)cc(-c2ccccc2)c1N`, for which the inhibition came to 11.9%.

For the compound `Fc1ccc(-c2ncn(C3CCNCC3)c2-c2ccnc(Oc3ccc4c(c3)OCO4)n2)cc1`, the inhibition came out at 5.12%.

Take `FC(F)(F)c1cccc(Nc2nccc(-c3cnn4nc(-c5ccccc5)ccc34)n2)c1`: the inhibition stood at 1.86%.

Consider `COc1cc2ncn(-c3cc(OCc4ccccc4C(F)(F)F)c(C(C)=O)s3)c2cc1OC`, for which the inhibition was determined as 3.71%.

Take `Fc1ccc(-c2ncn(CCCN3CCOCC3)c2-c2ccncc2)cc1`: the inhibition is 22%.

For the compound `NS(=O)(=O)c1ccc(Nc2cc(-c3ccc(O)c(F)c3)n[nH]2)cc1`, the inhibition worked out at 4.97%.

Turning to `CN(C)CCCNc1nccc(-c2c(-c3ccc(F)cc3)nn3cc(C(F)(F)F)ccc23)n1`, the inhibition was found to be 3%.

Take `Fc1ccc(-c2c(-c3ccncc3)nc3n2CCS3)cc1`: the inhibition is 11.9%.

Regarding `O=C(Nc1n[nH]c2nc(-c3ccco3)ccc12)C1CC1`, the inhibition was found to be 1.53%.

Regarding `C[C@@H](Oc1cc(-n2cnc3ccc(OCC4CCN(C)CC4)cc32)sc1C(N)=O)c1ccccc1Cl`, the inhibition is 31.2%.

Turning to `c1ccc(-c2n[nH]cc2-c2ccnc(-c3ccc(OCCN4CCOCC4)cc3)c2)nc1`, the inhibition was 5.45%.

Regarding `O=C1Nc2ccccc2/C1=C/Nc1ccc(-n2cncn2)cc1`, the inhibition worked out at 36.4%.

As for `c1ccc(Oc2ccc(Nc3ncc(-c4ccccc4)o3)cc2)cc1`, the inhibition was -0.43%.

Take `CCN(CC)Cc1ccc(Nc2nccc(-c3cnn4ncccc34)n2)cc1`: the inhibition worked out at 24.7%.

In the case of `Cc1ccc(C(=O)NC(C)C)cc1-c1ccc(C(=O)NCC2CC2)cc1`, the inhibition was -0.42%.

For `COc1cc2ncn(-c3cc(OCc4cccs4)c(C(N)=O)s3)c2cc1OC`, the inhibition turned out to be 20.3%.

Regarding `O=C(Nc1ccc(Oc2ccc3[nH]c(NC(=O)c4ccccc4)nc3c2)cc1)Nc1cc(C(F)(F)F)ccc1F`, the inhibition worked out at 22.9%.

As for `COc1ccc(-c2ccc3c(NC(=O)C4CC4)n[nH]c3n2)cc1`, the inhibition worked out at 2.41%.

With `COc1cc(Nc2ncc3c(C)nc(-c4cccc(C(F)(F)F)c4)n3n2)cc(OC)c1OC`, the inhibition came to 7.63%.

For `Fc1ccc(-c2ncn(C3CCNCC3)c2-c2ccnc(Oc3ccc(F)c(F)c3)n2)cc1`, the inhibition stood at 12.2%.

Regarding `NS(=O)(=O)c1ccc(N/N=C2\C(=O)Nc3ccc(C(=O)NCCCn4ccnc4)cc32)cc1`, the inhibition is 5.47%.

The next assay has as its target T1, MAP/microtubule affinity-regulating kinase 4 (Homo sapiens) (UniProt Q96L34).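 Also: values are averaged percent inhibition of MARK4.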
T1 sequence (whole entry): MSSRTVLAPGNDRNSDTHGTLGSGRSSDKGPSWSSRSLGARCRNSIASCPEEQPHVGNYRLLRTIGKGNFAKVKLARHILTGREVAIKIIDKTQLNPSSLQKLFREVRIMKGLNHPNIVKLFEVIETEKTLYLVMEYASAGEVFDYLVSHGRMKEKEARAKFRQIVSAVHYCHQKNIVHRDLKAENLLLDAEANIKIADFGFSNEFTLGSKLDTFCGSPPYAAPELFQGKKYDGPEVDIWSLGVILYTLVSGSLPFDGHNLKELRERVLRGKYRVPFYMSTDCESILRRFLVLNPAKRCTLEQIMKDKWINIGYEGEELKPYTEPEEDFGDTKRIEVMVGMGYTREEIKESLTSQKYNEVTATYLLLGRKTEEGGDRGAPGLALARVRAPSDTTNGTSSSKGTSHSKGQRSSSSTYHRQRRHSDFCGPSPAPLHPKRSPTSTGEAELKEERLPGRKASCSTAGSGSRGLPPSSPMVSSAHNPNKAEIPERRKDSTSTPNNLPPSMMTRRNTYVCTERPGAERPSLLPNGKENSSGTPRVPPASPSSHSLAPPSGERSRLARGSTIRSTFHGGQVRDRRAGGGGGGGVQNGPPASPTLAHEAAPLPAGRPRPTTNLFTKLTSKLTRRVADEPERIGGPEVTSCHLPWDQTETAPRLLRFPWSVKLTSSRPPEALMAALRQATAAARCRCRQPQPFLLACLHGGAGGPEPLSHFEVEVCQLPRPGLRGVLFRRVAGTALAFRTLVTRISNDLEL
Particulars: at 0.1 µM.
In the case of `CCS(=O)(=O)c1ccc(OC)c(Nc2ncc(-c3cccc(-c4ccccc4F)c3)o2)c1`, the inhibition was found to be 1.24%.

As to `C/C(Nc1ccc(S(N)(=O)=O)cc1)=C1/C(=O)Nc2ccccc21`, the inhibition was found to be 4.34%.

`CN(C)CCOc1ccc(-c2cc(-c3ccc4c(c3)CCC4=NO)c(-c3ccncc3)o2)cc1`: the inhibition is -0.26%.

Take `CCc1cccc(CC)c1/C=C/c1cncc(C(=O)NC)c1`: the inhibition came out at 0.15%.

For `COc1ccc2cc(-c3c(-c4ccncc4)nc(-c4ccc(S(C)(=O)=O)cc4C)n3C)ccc2c1`, the inhibition came to 2.52%.

On to `CCS(=O)(=O)c1ccc(OC)c(Nc2ncc(-c3ccccc3Cl)o2)c1`, for which the inhibition is -1.13%.

Take `COc1cc2ncn(-c3cc(OCCc4ccccc4)c(C(N)=O)s3)c2cc1OC`: the inhibition stood at 0.87%.

Regarding `CN1CCN(CCCNc2nc3ccc(Oc4ccc(NC(=O)Nc5cc(C(F)(F)F)ccc5F)cc4)cc3[nH]2)CC1`, the inhibition came to 1.5%.

Consider `Cc1ccc(NC(=O)c2ccoc2)cc1-c1ccc(C(=O)NCC2CC2)cc1`, for which the inhibition stood at 0.31%.

On to `COc1ccc2cc(-c3c(-c4ccncc4)nc(-c4ccc([S+](C)[O-])cc4C)n3C)ccc2c1` (stereo not drawn), for which the inhibition is -0.17%.

Take `O=C(NCC1CC1)c1ccc(-c2cccc(C(=O)NC3CC3)c2)cc1`: the inhibition was 0.89%.

With `O=C(Nc1n[nH]c2cc(-c3cc(F)ccc3F)ccc12)C1CC1`, the inhibition was found to be 2.5%.

Consider `COc1cc(N2CCN(C(C)C)CC2)ccc1Nc1nc(Nc2ccc(F)cc2C(=O)NC[C@@H](O)CO)c2cc[nH]c2n1`, for which the inhibition was 1.95%.

In the case of `NC(=O)c1cc(-c2ccncc2)cc(-c2ccccc2)c1N`, the inhibition was 2.69%.

Consider `Fc1ccc(-c2ncn(C3CCNCC3)c2-c2ccnc(Oc3ccc4c(c3)OCO4)n2)cc1`, for which the inhibition was 2.61%.

For `FC(F)(F)c1cccc(Nc2nccc(-c3cnn4nc(-c5ccccc5)ccc34)n2)c1`, the inhibition was 1.13%.

For the compound `COc1cc2ncn(-c3cc(OCc4ccccc4C(F)(F)F)c(C(C)=O)s3)c2cc1OC`, the inhibition is 3%.

In the case of `Fc1ccc(-c2ncn(CCCN3CCOCC3)c2-c2ccncc2)cc1`, the inhibition came to 0.52%.

`NS(=O)(=O)c1ccc(Nc2cc(-c3ccc(O)c(F)c3)n[nH]2)cc1`: the inhibition was determined as 1.26%.

Regarding `CN(C)CCCNc1nccc(-c2c(-c3ccc(F)cc3)nn3cc(C(F)(F)F)ccc23)n1`, the inhibition came to 1.09%.

With `Fc1ccc(-c2c(-c3ccncc3)nc3n2CCS3)cc1`, the inhibition amounted to 1.3%.

As to `O=C(Nc1n[nH]c2nc(-c3ccco3)ccc12)C1CC1`, the inhibition was 0.31%.

On to `C[C@@H](Oc1cc(-n2cnc3ccc(OCC4CCN(C)CC4)cc32)sc1C(N)=O)c1ccccc1Cl`, for which the inhibition was determined as 6.41%.

In the case of `c1ccc(-c2n[nH]cc2-c2ccnc(-c3ccc(OCCN4CCOCC4)cc3)c2)nc1`, the inhibition turned out to be 4.57%.

As to `O=C1Nc2ccccc2/C1=C/Nc1ccc(-n2cncn2)cc1`, the inhibition came to 3.35%.

Regarding `c1ccc(Oc2ccc(Nc3ncc(-c4ccccc4)o3)cc2)cc1`, the inhibition is -0.01%.

`CCN(CC)Cc1ccc(Nc2nccc(-c3cnn4ncccc34)n2)cc1`: the inhibition turned out to be 4.42%.

As for `Cc1ccc(C(=O)NC(C)C)cc1-c1ccc(C(=O)NCC2CC2)cc1`, the inhibition came out at 1.15%.

Consider `COc1cc2ncn(-c3cc(OCc4cccs4)c(C(N)=O)s3)c2cc1OC`, for which the inhibition came out at 2.12%.

In the case of `O=C(Nc1ccc(Oc2ccc3[nH]c(NC(=O)c4ccccc4)nc3c2)cc1)Nc1cc(C(F)(F)F)ccc1F`, the inhibition turned out to be 0.56%.

On to `COc1ccc(-c2ccc3c(NC(=O)C4CC4)n[nH]c3n2)cc1`, for which the inhibition stood at 0%.

With `COc1cc(Nc2ncc3c(C)nc(-c4cccc(C(F)(F)F)c4)n3n2)cc(OC)c1OC`, the inhibition came to 1.28%.

With `Fc1ccc(-c2ncn(C3CCNCC3)c2-c2ccnc(Oc3ccc(F)c(F)c3)n2)cc1`, the inhibition was 3.57%.

With `NS(=O)(=O)c1ccc(N/N=C2\C(=O)Nc3ccc(C(=O)NCCCn4ccnc4)cc32)cc1`, the inhibition stood at 3.39%.

The record behind these values is ChEMBL document CHEMBL1961873, “Compounds: GSK PKIS; Assays: Nanosyn kinase panel” (2012).
